# Screening results from PubChem BioAssay.
# AMA1-RON2 inh: qHTS for Inhibitors of AMA1-RON; Towards Development of Antimalarial Drug Lead: Primary Screen; actives 0.2% (n = 360,000); Potency, µM (series often up to 58.2 µM), for the others: at the highest dose activity change, negative = inhibition, usual class: inhibitors; AlphaScreen AMA1-biotinylated RON2 peptide binding;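 note: 0% = vehicle wells and -100% = peptide control; nearly all actives have a fitted effect of over 45% in size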
#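 AMA1 (3D7) with his tag at 25 nM final met compounds first, then biotinylated RON2 peptide at 25 nM; detection used donor plus acceptor beads, 10 µg/mL apiece, read by AlphaScreen after 30 min at room temperature.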
# NS1 inh: qHTS Assay for Inhibitors of Influenza NS1 Protein Function; Potency, µM (top dose mostly 46.1 µM), for the others: top-dose activity, positive = more growth; actives 0.4% (n = 270,000); AID 2326, 2010; calls by dose curve; note: actives are rising curves; nearly all actives have a fitted effect of over 50% in size
#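 S. cerevisiae expressing influenza A NS1, grown in glucose, washed, then diluted 1:100 into pH 6.0 -URA galactose medium with 23 nl compound. Growth recovery read as OD600; NS1-free strain serves as control.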
# Pf growth 48h: Primary qHTS for delayed death inhibitors of the malarial parasite plastid, 48 hour incubation; P. falciparum luciferase growth in erythrocytes, 48 h; Potency, µM (titrated, usually from 28.7 µM), inactives show top-dose activity change, negative = inhibition, hits mostly inhibitors; actives 5.9% (n = 310,000); note: % is set by controls: 0 for no effect and ±100 for the full control effect
#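 Luciferase-expressing P. falciparum in infected erythrocytes (2% hematocrit, 0.1% parasitemia final) in RPMI 1640/0.5% Albumax were exposed to compound for 48 hours at 37 C, 5% CO2; growth read as luminescence.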
# Pf growth 96h: Primary qHTS for delayed death inhibitors of the malarial parasite plastid, 96 hour incubation | P. falciparum luciferase reporter growth, 96 h | Potency, µM (doses to about 28.7 µM), inactives show top-dose activity change, negative = inhibition, hits mostly inhibitors | actives 6.9% (n = 320,000) | AID 504834, 2011; note: % is set by controls: 0 for no effect and ±100 for the full control effect
#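 Compounds incubated with erythrocytes infected by luciferase-expressing P. falciparum (2% hematocrit, 0.05% parasitemia final) for 96 hours, 37 C in 5% CO2. Growth inhibition scored as decreased luciferase luminescence.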
# Sm TGR inh: qHTS Assay for the Inhibitors of Schistosoma Mansoni Peroxiredoxins; Schistosoma mansoni thioredoxin glutathione reductase (TGR), Q962Y6; purified TGR, DTNB reduction, TNB absorbance 405 nm; Potency, µM (titrated, usually from 114 µM), inactives show at the top dose activity change, negative = inhibition, most hits filed as inhibitors; actives 3% (n = 360,000); AID 485364, 2010; note: % is set by controls: 0 for no effect and ±100 for the full control effect; nearly all actives have a fitted effect of over 60% in size
#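 Kinetic colorimetric format: TGR-catalysed, NADPH-driven DTNB reduction monitored via TNB absorbance. Enzyme dispensed at 20 nM; compound exposure 15 min at room temperature before reaction start.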
# Numbers without * were called inactive; u = inconclusive; x = no result given; [ ] = remark or other dose. The list is not random: actives were taken first. Their share in the collection is about 11%. Unless noted, calls come from the whole dose curve; as a rule, active = well fitted curve in the direction sought with a large enough effect; inconclusive = small, poorly fitted or top-dose-only effect, or another doubt; inactive = no such curve, though single readings can be large; an effect the other way counts as inactive or inconclusive. Potency is the fitted concentration of half-maximal effect.
SMILES,AMA1-RON2 inh,NS1 inh,Pf growth 48h,Pf growth 96h,Sm TGR inh
CCOC(=O)c1c(Oc2ccc(OC)cc2)nnc(-c2ccccc2)c1-c1ccccc1,x,x,x,x,14%
COc1ccc(S(=O)(=O)NCC(c2ccco2)S(=O)(=O)c2cccs2)cc1C (centres undefined),x,x,x,x,0.1µM*
CCOC(=O)C(C(=O)Cc1ccccc1)c1ccccc1 (centres undefined),3%,x,x,x,x
Cn1c(=O)c2c(nc(NCc3ccccc3)n2Cc2ccc(F)cc2)n(C)c1=O,x,-74%,u,15µM*,-3%
COc1ccc(OC)c(C2=C/C(=C/c3ccccn3)C(=O)O2)c1,47%,x,u,5.2µM*,-6%
CCNS(=O)(=O)c1ccc(CCC(=O)N2CCC(C)CC2)cc1,-1%,7%,4%,75%,-3%
CC1(C(=O)NCCC(F)(F)F)Cc2c(-c3ccccc3)ccnc2O1 (centres undefined),-3%,x,x,x,x
Cc1ccc(SCC(=O)Nc2cccc(S(=O)(=O)N3CCOCC3)c2)cc1C,-27%,x,17µM*,u,-1%
Cc1cc(/C=C(\C#N)C(=O)Nc2ccc(F)cc2)c(C)n1-c1ccc(N2CCOCC2)c([N+](=O)[O-])c1,-6%,3%,7.4µM*,x,10%
COc1cccc(NC(=O)C2CC2(c2cccc(OC)c2)c2cccc(OC)c2)c1 (centres undefined),3%,5%,u,u,4%
Cc1ccc(C)c(-n2nnnc2SCC(=O)Nc2cccc(-c3nnc4n3CCCCC4)c2)c1,-9%,-34%,9.3µM*,u,0%
O=C(CCCN1C(=O)/C(=C/c2ccc(F)cc2)SC1=S)NC1CCS(=O)(=O)C1 (centres undefined),4%,6%,9.3µM*,10µM*,3%
COc1ccc(C2c3[nH]c4ccccc4c3CCN2CCCn2cccn2)c(C)c1C (centres undefined),u,-3%,u,12µM*,-2%
O=C(NCC(c1cccs1)N1CCOCC1)c1cn(-c2ccccc2)nc1-c1ccc(Cl)cc1 (centres undefined),-14%,x,u,u,8%
CNC(=S)N/N=C/c1cc(C)n(-c2ccc(Cl)c(Cl)c2)c1C,-2%,-7%,15µM*,9.3µM*,0%
O=S1(=O)CC(N2CCSCC2)CN1Cc1cn(Cc2ccccc2)nn1 (centres undefined),5%,x,x,x,x
Cc1cccc(-n2nnnc2SCC(=O)NCC2(N3CCOCC3)CCCCC2)c1C,7%,x,12µM*,u,-9%
COCc1nnc(NS(=O)(=O)c2ccccc2)s1,4%,-3%,4%,1µM*,-14%
CC(=O)Nc1nc2ccccc2n1Cc1ccccc1C,u,-56%,7.4µM*,34%,-10%
COc1cccc(CN2CCN(CC(=O)NCCc3ccccc3)CC2)c1,-14%,9%,-3%,-1%,0%
C=CCn1c(C)cc(/C([O-])=C(/C(=S)Nc2ccc(OC(F)F)cc2)[n+]2ccc(N(C)C)cc2)c1C,16%,3%,u,3.7µM*,-10%
COc1ccc(CCC(=O)Nc2cc(Cl)ccc2OC)cc1,9%,-76%,x,u,8%
CNC(=O)CSc1nnc(-c2cccnc2)n1-c1ccc(C)cc1,-3%,8%,-1%,-10%,x
O=C(CNC(=O)c1cccs1)N/N=C/c1ccco1,4%,x,30%,79%,-17%
Cc1ccc(S(=O)(=O)N2CCN(C(=O)CSc3nnc(-c4ccco4)o3)CC2)cc1,-7%,-16%,x,10µM*,3%[11.4 µM]
COc1cc2c(cc1OC)C(c1cc(OC)c(OC)cc1[N+](=O)[O-])N(C(C)=O)CC2 (centres undefined),-11%,3%,14%,0%,89µM*
COc1ccc(NC(=O)CCN2CCN(CCO)CC2)c(OC)c1,x,x,x,x,2%
